D1 agonist: agonists of human D1 dopamine receptor; HEK293 T-REx D1 cells, calcium flux, agonist mode; activation, % at 2 µM; 360,000 tested, 1% active; in the data active = activation above about 30%; note: 0% is about no effect
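Agonism was scored from calcium flux recorded over 180 s (1 read/s) after pintool compound addition, following a 10-cycle baseline. Cells were inducible force-coupled HEK293 TREx D1, plated overnight at 30 C and loaded with no-wash calcium dye.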
D1 PAM: human D1 dopamine receptor positive modulation; HEK293 TREx D1 cells, calcium flux, dopamine EC20 potentiation; potentiation, % at 10 µM; 360,000 tested, 0.036% active; AID 504651; in the data active = potentiation above about 30%; note: 0% is about no effect
TRPV1 ag: human TRPV1 agonism. Q8NER1. TRPV1-expressing cells, Fluo-8 calcium influx, agonist mode. activation, % at 8.33 µM. 320,000 tested, 0.19% active; in the data active = activation above about 80%; inconclusive = between about 30% and that limit; note: 0% is about no effect
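Fluo-8 calcium influx in TRPV1-expressing cells, kinetic read (ex 480/em 520 nm). Compound added and read 3 min for agonist activity, followed by capsaicin at EC20 final and 2 min further read for enhancement.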
TRPV1 potentiator: human TRPV1 potentiation | TRPV1-expressing cells, Fluo-8 calcium influx, capsaicin EC20 potentiation | 320,000 tested, 0.02% active | potentiation, % at 8.33 µM | Q8NER1; in the data active = potentiation above about 80%; inconclusive = between about 30% and that limit; note: 0% is about no effect
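Cells expressing TRPV1 were dye-loaded with Fluo-8 and read kinetically: 10 s baseline, 3 min after compound (agonist portion), then 2 min after EC20 capsaicin (allosteric enhancer portion). Calcium-bound dye fluorescence at 480/520 nm.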
D1 antag: blocks dopamine activation of the human D1 receptor. P21728. HEK293 TREx D1 cells, calcium flux, dopamine EC80; hits give low values. activity change, negative = inhibition, % at 10 µM. 360,000 tested, 3.2% active. AID 504652; in the data active = activity change below about -30%; note: % is set by controls: 0 for no effect and ±100 for the full control effect
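HEK293 T-REx cells expressing inducible, force-coupled D1 receptor; no-wash Ca dye, 30–90 min RT. Cmpd → 180 s read at 1 Hz → EC80 DA → 180 s read.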
* marks the source's active call; other numbers are inactive results; ? = inconclusive; . = no result given. Only some compounds are listed: those with a hit (about 4.2% of all), similar ones and a draw of the others.

SMILES	D1 agonist	D1 PAM	TRPV1 ag	TRPV1 potentiator	D1 antag
Cc1cc(C)n(-c2ccc(C(=O)Nc3cc(S(=O)(=O)N(C)C)ccc3Cl)cc2)n1	4	-6	-6	10	-30*
O=c1[nH]cnc2scc(C3COc4ccccc4O3)c12 (stereo unspecified)	47*	-3	-1	?	-18
COc1cc(OC)c(C(=O)NCc2nc(-c3ccccc3)no2)cc1OC	5	-2	.	.	-17
Cc1ccccc1N1CCN(C2CCCN(C(=O)c3cc(CC(C)C)nn3C)C2)CC1 (stereo unspecified)	3	-6	8	-13	-32*
O=c1[nH]c2ccc(S(=O)(=O)N3CCN(S(=O)(=O)c4ccc5c(c4)OCCO5)CC3)cc2[nH]c1=O	1	-2	.	.	-17
COC(=O)C1CCN(CC(=O)N(C)c2c(N)n(Cc3ccccc3)c(=O)[nH]c2=O)CC1	0	-5	-2	-7	-36*
CN(Cc1nc2ccccc2c(=O)[nH]1)C(=O)c1cccc(S(=O)(=O)N2CCCCCC2)c1	-1	-4	0	10	4
Cc1cc(C)cc(NC(=O)CN2C(=O)CCc3cc(S(=O)(=O)N4CCCCC4)ccc32)c1	12	0	.	.	-11
O=C(CCCc1nc(-c2ccccc2)no1)Nc1cc(C(F)(F)F)cc(C(F)(F)F)c1	15	0	.	.	-18
O=C(O)c1cccc(-n2c(/C=C/c3ccccc3)nc3ccccc3c2=O)c1	16	-8	-4	?	1
Cc1cc(C(=O)NCc2ccccc2)c2c(C)nn(-c3cccc(Cl)c3C)c2n1	2	1	.	.	-8
CCOC(=O)c1sc(NC(=O)Nc2cccc(Cl)c2)cc1C	9	-15	8	-19	-46*
COc1ccc(C(CNc2ccc(S(=O)(=O)N3CCN(C)CC3)cc2[N+](=O)[O-])N(C)C)cc1 (stereo unspecified)	0	0	1	-6	4
Cn1cc(CNCc2cn(C)nc2-c2ccc(C3CCCCC3)cc2)cn1	23	-10	3	5	-38*
CCOC(=O)c1ccc(NC(=O)CN(c2ccc(C)cc2)S(=O)(=O)c2c(C)noc2C)cc1	11	-1	.	.	-30
S=C(NNc1cccc(Cl)c1)NC1CCCCC1	-5	-4	?	-11	-3
COc1ccc(C(=O)Nc2ccccc2-c2nc3ccccc3s2)c(OC)c1	3	-2	.	.	3
Cc1ccc2occ(CC(=O)N(Cc3ccc(C(C)C)cc3)C3CCS(=O)(=O)C3)c2c1 (stereo unspecified)	6	11	.	.	8
O=C(N/N=C/c1c(O)ccc2ccccc12)c1[nH]ncc1Br	15	-1	15	-11	-13
COc1ccc(/C=C2\N=C(SC)N(c3ccccc3OC)C2=O)cc1	14	-8	6	-4	-34*
COC(=O)c1cc(S(=O)(=O)Nc2nn(C)c3cccc(F)c23)oc1C	0	4	6	0	-40*
Cc1ccc(C)c(C(=O)COC(=O)CN2C(=O)C3C4CCC(C4)C3C2=O)c1 (stereo unspecified)	2	-10	16	-18	-11
Cc1ccccc1S(=O)(=O)Oc1ccccc1C(=O)Oc1ccccc1	9	-8	2	-2	-31*
O=C(Nc1cccc(C(F)(F)F)c1)Nc1cccs1	25	-7	.	.	-44*
Nc1cccnc1Oc1ccccc1F	2	1	-1	11	28
SMILES	D1 agonist	D1 PAM	TRPV1 ag	TRPV1 potentiator	D1 antag
O=c1c2cc(Br)ccc2nc(-c2cccc(C(F)(F)F)c2)n1O	62*	4	8	-11	3
CCOC(=O)C1CCCN(S(=O)(=O)Cc2ccccc2Cl)C1 (stereo unspecified)	2	-8	11	-3	-31*
N#Cc1c(-c2ccc(C(F)(F)F)cc2)cc(-c2ccccc2)[nH]c1=S	1	-6	1	-5	-31*
NC(=O)c1cc(S(=O)(=O)NCC2CCC(C(=O)Nc3cccc(Cl)c3)CC2)cs1 (stereo unspecified)	3	-1	.	.	1
Fc1ccccc1N1CCN(c2nnc(C(F)(F)F)c3nnn(Cc4ccccc4)c23)CC1	1	1	.	.	4
COc1ccc(NC(=O)C(=O)NCC(c2cccnc2)N2CCc3ccccc3C2)cc1 (stereo unspecified)	30	-4	.	.	-40*
O=C(Nc1cccc(C(=O)N2CCCCC2)c1)c1nsc2ccccc12	-1	1	.	.	-3
Cn1nnnc1SCCCNCc1ccccc1OCc1ccccc1Cl	119*	3	10	11	-46*
O=C(O)/C=C/c1cc(F)c(S(=O)(=O)N2CCN(S(=O)(=O)c3ccc4c(c3)OCCO4)CC2)cc1F	-1	-8	.	.	-1
COc1ccc(CN(C)C(=O)c2ccc(Cl)c(S(=O)(=O)NCc3cccnc3)c2)cc1F	1	-4	6	-21	-47*
Cc1ccc(-n2ncc3c(NCCCN4CCOCC4)ncnc32)cc1Cl	7	-4	.	.	-24
NC(=O)c1ccsc1NC(=O)COC(=O)Cc1ccsc1	10	-8	1	0	-39*
CCC(=O)Nc1cccc(NC(=O)c2ccc(C)c([N+](=O)[O-])c2)c1	1	-6	19	-6	-14
Cc1cc(OCC(=O)Nc2cccnc2)c2c(C)c(C)c(=O)oc2c1	3	-20	28	-25	-37*
Cc1cc(C(F)F)n2nc(C(=O)Nc3cccc(C(F)(F)F)c3)nc2n1	-1	-5	2	1	-40*
CCOCCCn1c(SCC(=O)Nc2ccc(C)cc2)nc2ccccc2c1=O	-1	2	.	.	0
C=C(C)COc1ccc(C2NC(=O)c3ccccc3O2)cc1OCC (stereo unspecified)	4	-13	6	-56	-49*
CCN1CCc2c(OCc3ccccc3)cccc2C1=O	4	0	?	-2	-38*
O=C(Nc1ccc2nc(SCC(=O)N3CCc4ccccc43)sc2c1)c1cccc(F)c1	2	-1	.	.	-7
COc1ccccc1C1C=C(c2ccc(Cl)cc2)Nc2nc(-c3ccc(Cl)cc3)nn21 (stereo unspecified)	11	-2	.	.	-12
O=S(=O)(O)c1nnc2sc3ccccc3n12	2	-2	1	0	-36*
CCOC(=O)c1cc2c(n(-c3ccc(Cl)cc3)c1=O)CCCC2=O	-2	-9	-1	9	-30*
CCOC(=O)Cc1csc(NC(=O)c2c(O)c3ccccc3n(C)c2=O)n1	0	-4	2	-4	0
CCN(CC)c1ccc(/C=C2\SC(=O)N(C(C)C)C2=O)o1	51*	-5	21	-7	-17
O=C1/C(=C/c2ccc(Br)cc2)Oc2cc(O)ccc21	45*	-6	9	-1	-10
COc1cccc(NC(=O)c2nnn(Cc3ccc(OC)c(Br)c3)c2N)c1	5	-2	.	.	-73*
COc1cccc(N2CCN(Cc3cc(=O)oc4cc(C)ccc34)CC2)c1	0	2	.	.	-4
CC(=O)c1ccc(-c2csc(N3CCC(C(N)=O)CC3)n2)cc1	2	-6	.	.	4
CCCC1C(C(=O)OCC)=C(C)NC(C)=C1C(=O)OCC	2	-19	4	-6	-50*

Assay outcomes: PubChem BioAssay, National Center for Advancing Translational Sciences (NCATS)
